Bioassay records (PubChem BioAssay)
The sample as a whole holds a higher share of hits than the screen did.
HT1080NT lethal = qHTS for induction of synthetic lethality in tumor cells producing 2HG: qHTS for the HT-1080-NT fibrosarcoma cell line; HT-1080-NT fibrosarcoma viability, CellTiter-Glo ATP luminescence, 48 h; Potency, µM (highest dose often 46.1 µM), for inactives: at the top dose activity, negative = less viability, usual class: cytotoxic; 1.6% of 360,000 active;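 also: NT is the 2HG producing partner of a matched IDH1 knockdown line; potency is read from the fitted curve at half-maximal effect; 0% = DMSO-treated cells and -100% = media-only wells without cells; nearly all actives have a fitted effect of over 55% in size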
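Fibrosarcoma NT cells, 750 per well in 5% FBS RPMI, were exposed to compound for 48 hours. Viability: CellTiter-Glo luminescence.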
DT40 TDP1 no CPT = qHTS for Inhibitors of human tyrosyl-DNA phosphodiesterase 1 (TDP1): qHTS in cells in absence of CPT | Potency, µM (series often up to 46.2 µM), for the others: top-dose activity change, negative = growth inhibition, most hits filed as inhibitors | 15% of 420,000 active | AID 686978, 2013 | DT40 Tdp1-/- hTDP1 cells, no CPT, ATP luminescence, 48 h; also: potency is read from the fitted curve at half-maximal effect; nearly all actives have a fitted effect of over 55% in size
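A cellular qHTS used chicken DT40 cells lacking endogenous Tdp1 but carrying stably transfected human TDP1. Compounds were applied without camptothecin, and cell growth kinetics were judged by ATP-dependent luminescence after ≥48 hr.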
DT40 TDP1 CPT = qHTS for Inhibitors of human tyrosyl-DNA phosphodiesterase 1 (TDP1): qHTS in cells in presence of CPT | chicken DT40 Tdp1-/-;hTDP1 cells + 20 nM CPT, ATP luminescence, 48 h | Potency, µM (top dose mostly 46.2 µM), without a hit: top-dose activity change, negative = growth inhibition, actives largely listed as inhibitors | 12% of 420,000 active | AID 686979, 2013; also: potency is read from the fitted curve at half-maximal effect; nearly all actives have a fitted effect of over 55% in size
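Cell growth measured by CellTiter-Glo luminescence after a minimum 48 h, 37 C compound exposure with 20 nM CPT in Tdp1-knockout DT40 cells stably expressing hTDP1, seeded 400/well; qHTS titration format.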
ALOX12 inh = Primary qHTS assay for inhibitors of human arachidonate 12S-lipoxygenase (ALOX12): Round 2. purified 12hLO, xylenol orange hydroperoxide absorbance. Polyunsaturated fatty acid lipoxygenase ALOX12 (Homo sapiens), P18054. Potency, µM (doses to about 108 µM), for inactives: at the highest dose activity change, negative = inhibition, usual class: inhibitors. AID 1671190, 2021. 1.1% of 580,000 active; also: potency is read from the fitted curve at half-maximal effect
Target sequence (P18054 whole entry, looked up): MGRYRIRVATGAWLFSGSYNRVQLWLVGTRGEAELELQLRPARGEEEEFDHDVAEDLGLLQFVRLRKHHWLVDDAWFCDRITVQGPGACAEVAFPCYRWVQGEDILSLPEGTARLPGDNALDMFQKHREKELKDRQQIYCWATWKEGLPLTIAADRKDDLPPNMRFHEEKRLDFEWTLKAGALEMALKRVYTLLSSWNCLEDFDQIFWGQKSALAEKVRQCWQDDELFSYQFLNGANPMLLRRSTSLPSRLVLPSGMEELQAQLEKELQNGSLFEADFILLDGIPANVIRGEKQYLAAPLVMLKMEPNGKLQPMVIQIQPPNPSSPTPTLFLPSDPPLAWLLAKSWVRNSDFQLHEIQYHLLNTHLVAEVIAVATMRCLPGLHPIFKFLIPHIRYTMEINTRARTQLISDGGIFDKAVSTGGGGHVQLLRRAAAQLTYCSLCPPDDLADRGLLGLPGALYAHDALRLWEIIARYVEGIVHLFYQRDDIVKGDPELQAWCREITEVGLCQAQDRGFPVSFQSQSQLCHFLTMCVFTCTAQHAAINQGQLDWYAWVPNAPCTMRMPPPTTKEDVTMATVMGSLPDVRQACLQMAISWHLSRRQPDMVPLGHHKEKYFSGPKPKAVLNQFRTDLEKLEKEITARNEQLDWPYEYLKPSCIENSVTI
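Hydroperoxide product was detected by ferrous iron/xylenol orange as the 573 to 405 nm absorbance ratio. Arachidonic acid at 40 uM (final) was turned over for 30 min at room temperature by 150 nM human 12hLO, pH 7.0 Hepes buffer, after 15 min compound preincubation.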
HT1080 IDH1KD tx = qHTS for induction of synthetic lethality in tumor cells producing 2HG: qHTS for the HT-1080-IDH1KD cell line; HT-1080 IDH1 knockdown viability, ATP luminescence, 48 h; Potency, µM (doses to about 46.1 µM), inactives show at the top dose activity, negative = toxicity, usual class: cytotoxic; 2% of 360,000 active;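 also: potency is read from the fitted curve at half-maximal effect; 0% = DMSO wells and -100% = cell-free medium wells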
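% activity derives from luminescence (CellTiter-Glo), normalised to DMSO and no-cell wells. HT-1080-IDH1KD cells, 750/well, had 48 h compound exposure at 37 °C.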
IL-1B inflam inh = qHTS for Inhibitors of Inflammasome Signaling: IL-1-beta AlphaLISA Primary Screen; activity change, % at 57.5 µM; 4.7% of 360,000 active; THP-1 LPS/ATP IL-1B secretion, AlphaLISA, 16 h; active compounds read low; in the data active = activity change below about -50%; inconclusive = mostly about -30% to -49%
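Secreted IL-1B measured by AlphaLISA bead assay after 16 h compound exposure of THP-1 cells; compounds (final up to 57.5 uM) added 1 h before LPS (250 ng/mL) and ATP (1.25 mM) stimulation; lower signal means less secretion.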
Numbers without * were called inactive; i = inactive; ? = inconclusive; . = no result shown; [ ] = another dose, or the depositor's remark. Unless noted, calls follow the shape of the dose curve; as a rule, active = well fitted curve in the direction sought with a large enough effect; inconclusive = small, poorly fitted or top-dose-only effect, or another doubt; inactive = no such curve, though single readings can be large; an effect the other way counts as inactive or inconclusive. Unless noted, % is scaled to controls: 0 for no effect and ±100 for the full control effect.

SMILES	HT1080NT lethal	DT40 TDP1 no CPT	DT40 TDP1 CPT	ALOX12 inh	HT1080 IDH1KD tx	IL-1B inflam inh
Cc1ccc(NC(=O)c2ccc(N/N=C/c3cccc(O)c3)c([N+](=O)[O-])c2)cc1	7.3µM*	12µM*	9.2µM*	-29%	7.3µM*	52
CCOC(=O)C1=CCN(S(=O)(=O)c2ccccc2Cl)C1c1cccc(C)c1 (stereo unspecified)	2%	?	?	2%	-1%	35
COC(=O)[C@@]12CCCCN1[C@H](c1ccc(-c3ccc4c(c3)OCO4)c(OC)c1)[C@@H]1C(=O)N(C)C(=O)[C@@H]12	-17%	?	?	-29%	1%	4
CC(=O)c1ccc2cccc3c2c1N=CN3C	0%	-12%	-4%	2%	-14%	-59*
Cn1c(=O)c2c(ncn2CC(=O)N(C2CCCCC2)C2CCS(=O)(=O)C2)n(C)c1=O (stereo unspecified)	.	.	.	-2%	.	.
C[C@@H]1CN([C@H](C)CO)C(=O)CCCn2nncc2CO[C@H]1CN(C)S(=O)(=O)c1ccc(C#N)cc1	14%	-5%	6%	7%	4%	-6
CC(Oc1cccc(Cl)c1)C(=O)Nc1cc(S(=O)(=O)N2CCOCC2)ccc1N1CCCC1 (stereo unspecified)	16%	?	-27%	?	4%	4
CN(C)CC(=O)N1CC(=O)N2[C@H](CO)[C@@H](c3ccc(Br)cc3)[C@H]2C1	.	.	.	-19%	.	.
CCCCNC(=O)CCCn1c(=O)c2ccccc2n(Cc2cccc(Cl)c2)c1=O	.	23µM*	23µM*	-23%	.	.
C/C=C/CSc1nc2c(c(=O)n(C)c(=O)n2C)n1Cc1ccccc1	.	.	.	-13%	.	.
CC(C)Cn1c(N)c(C(=O)COC(=O)Cc2cccs2)c(=O)n(C)c1=O	1%	23µM*	18µM*	-59%	-13%	i
CC(C)n1c(O)c(N=NC(=O)Cn2ccc(C(F)(F)F)n2)c2ccccc21	-2%	8.2µM*	?	11%	11%	0
CCOc1ccc(/C=C/C(=O)c2ccc(Cl)cc2)cc1	.	.	.	2%	.	.
CCc1cccc(CC)c1NC(=O)C1CCCC1	.	.	.	-7%	.	.
COc1ccc(NC(=O)c2cc(-c3cc(F)ccc3OCC3CCCO3)n[nH]2)c(C)c1 (stereo unspecified)	-3%	?	?	-24%	3%	-66*
COc1cc(O)c(C(C)=O)c2c1C=CC(C)(C)O2	4%	?	-11%	3%	0%	32
CN(C)C(CNC(=O)c1ccc(C(=O)c2ccccc2)cc1)c1ccccc1 (stereo unspecified)	-28%	?	-15%	-9%	-17%	-19
CC(C)C(=O)Nc1ccc(C2(C(=O)NCc3cccs3)CCCCC2)cc1	.	.	.	10%	.	.
O=C(CSC1=NCCS1)N1CCN(c2ccc(Cl)cc2)CC1	-25%	?	?	-21%	?	-77*
CCNC(=O)Nc1ccc2c(c1)c(=O)n(C)n2Cc1ccc(Cl)cc1	30%	-18%	-22%	14µM*	22%	14
CCc1ccc(NC(=O)c2ccc3c(O)c(S(=O)(=O)c4ccccc4)c(=O)[nH]c3c2)cc1	.	-11%	1%	-19%	.	.
Cc1cccc(C)c1NC(=O)c1cccc(CN2CCCC2C)c1 (stereo unspecified)	.	.	.	60%	.	.
O=C(Nc1cccc(S(=O)(=O)N2CCOCC2)c1)c1cccc(S(=O)(=O)N2CCCCC2)c1	1%	?	?	13%	-4%	-1
